Compound activity (PubChem BioAssay)
Beta cell apopt = beta cell apoptosis inhibition; protection from apoptosis, % (no concentration beside the values); actives 0.8% (n = 300,000); INS-1E cytokine-induced death, ATP luminescence, 48 h; percent of positive-control rescue, neutral wells zero;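 active means Every replicate reaches about 75%, or at least half do and their mean reaches it too, limit read from the data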;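 further: higher means more ATP so stronger rescue from cytokine killing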
CSC inhib = cancer stem cell inhibition. actives 1.1% (n = 300,000). cancer stem cell-like cells viability, luminescence. inhibition, % at 7.5 µM; in the data active means inhibition above about 75%; tested in HMLE shEcad cells
SKKanGAS inh = blocks kanamycin growth of S. pyogenes SKKanGAS strain | AID 1662 | inhibition, % at 7.5 µM | actives 1.3% (n = 300,000) | BacTiter-Glo, 6 h;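 active means mean replicate score, as percent of positive control median, at least 50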;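 further: strain carries kanamycin resistance gene driven by streptokinase promoter and grows in 40 µg/ml kanamycin; loss of luminescence reflects streptokinase promoter inhibition or plain growth inhibition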
Mdm2-MdmX inh = disrupts the human Mdm2-MdmX interaction. actives 3% (n = 330,000). inhibition, % at 8 µM. AID 485346. SaOS-2 split-luciferase Mdm2/MdmX complementation, luminescence. O15151+Q00987;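 active means inhibition of at least 50% at 8 µM in the primary screen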
Target sequence (O15151 whole entry, looked up): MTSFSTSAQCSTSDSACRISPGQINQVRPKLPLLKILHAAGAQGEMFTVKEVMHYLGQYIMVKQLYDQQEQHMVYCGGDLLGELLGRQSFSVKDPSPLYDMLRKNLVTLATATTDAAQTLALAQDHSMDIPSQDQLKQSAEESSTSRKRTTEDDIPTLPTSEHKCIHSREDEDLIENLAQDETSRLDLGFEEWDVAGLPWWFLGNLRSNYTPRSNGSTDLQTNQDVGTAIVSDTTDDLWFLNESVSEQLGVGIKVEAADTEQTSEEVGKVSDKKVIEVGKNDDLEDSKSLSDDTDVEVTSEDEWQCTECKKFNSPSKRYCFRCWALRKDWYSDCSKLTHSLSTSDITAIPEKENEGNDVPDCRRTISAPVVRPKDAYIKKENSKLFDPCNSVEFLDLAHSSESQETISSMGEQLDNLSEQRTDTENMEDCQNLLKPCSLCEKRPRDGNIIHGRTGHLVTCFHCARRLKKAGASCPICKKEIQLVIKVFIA
Target sequence (Q00987 whole entry, looked up): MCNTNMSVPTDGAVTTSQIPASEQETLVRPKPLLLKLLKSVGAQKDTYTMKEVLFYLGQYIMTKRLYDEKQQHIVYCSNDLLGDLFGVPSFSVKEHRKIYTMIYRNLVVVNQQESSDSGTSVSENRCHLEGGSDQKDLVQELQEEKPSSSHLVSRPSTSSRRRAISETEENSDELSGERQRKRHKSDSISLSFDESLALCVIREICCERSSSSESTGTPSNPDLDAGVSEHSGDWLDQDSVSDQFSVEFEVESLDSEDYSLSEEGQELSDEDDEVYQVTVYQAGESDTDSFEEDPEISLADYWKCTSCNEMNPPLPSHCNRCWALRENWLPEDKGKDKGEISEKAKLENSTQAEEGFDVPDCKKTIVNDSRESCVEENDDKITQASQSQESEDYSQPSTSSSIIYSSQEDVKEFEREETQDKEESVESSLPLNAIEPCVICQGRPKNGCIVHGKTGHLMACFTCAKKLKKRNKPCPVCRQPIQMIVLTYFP
MPTP inh = permeability transition pore inhibition | isolated mouse mitochondria, Ca2+ swelling absorbance, 30 min | actives 1.4% (n = 360,000) | inhibition, % at 10 µM;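 active means inhibition of 50% or more, scaled per plate between neutral and stimulator controls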
Calb FLC = C. albicans growth modulation with fluconazole; AID 1979; C. albicans CaCi-2 (fluconazole-resistant clinical isolate) + fluconazole, Alamar Blue growth, 48 h; actives 0.57% (n = 300,000); growth inhibition, % (test concentration not listed);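 active means growth inhibition above about 58% in most replicates, limit read from the data, passing the limit was not always enough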;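 further: all wells also contain fluconazole at 8 µg/ml as a sub-toxic cotreatment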
Mdm2-MdmX conf = human Mdm2/MdmX binding inhibition, confirmed | shares compounds with Mdm2-MdmX inh | luminescent assay | inhibition, % at 8 µM | actives 55% (n = 10,000) | AID 489028; in the data active means inhibition above about 40%
FLuc counter = full-length luciferase inhibition in Mdm2/MdmX counter-screen; shares compounds with Mdm2-MdmX inh; SaOS-2 full-length luciferase counterscreen, luminescence; inhibition, % at 8 µM; actives 77% (n = 6,200);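 active means mean inhibition at 8 µM reaching about 37%, which flags the compound as non-specific, limit read from the data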;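 further: p53-null SaOS-2 cells with luciferase driven by a doxycycline-inducible promoter; compound on cells about two nights before reading with doxycycline added after day one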
Numbers stand for hits. The list is not random: actives were taken first. Their share in the collection is about 5.4%.

O=C(NC(=S)Nc1ccccc1)c1cc(-c2ccccc2)nc2ccccc12 was read as Beta cell apopt inactive, CSC inhib inactive, SKKanGAS inh inactive, Mdm2-MdmX inh inactive, MPTP inh inactive and Calb FLC inactive.
Screening c1ccc(N2CCCCC2)c(Nc2nc3ccccc3n3cnnc23)c1 returned Beta cell apopt inactive, CSC inhib inactive, SKKanGAS inh inactive, Mdm2-MdmX inh inactive, MPTP inh inactive and Calb FLC inactive.
`O=C1C=C(Nc2cccc3cccnc23)c2ccccc2C1=O` gave Beta cell apopt inactive, CSC inhib inactive, SKKanGAS inh 63.2, Mdm2-MdmX inh 63.2, MPTP inh inactive, Calb FLC 100.6, Mdm2-MdmX conf 56.8 and FLuc counter 70.0.
For Cc1cc(C(=O)CSc2nnnn2C)c(C)n1CCc1ccc(Cl)cc1 the results were Beta cell apopt inactive, CSC inhib inactive, SKKanGAS inh inactive, Mdm2-MdmX inh 55.4, MPTP inh inactive and Mdm2-MdmX conf inactive.
For CC(=NCCc1c(C)[nH]c2ccc(C)cc12)C1=C(O)CC(c2ccccc2)CC1=O (configuration not stated) the results were Beta cell apopt inactive, CSC inhib inactive, SKKanGAS inh inactive, Mdm2-MdmX inh inactive, MPTP inh inactive and Calb FLC inactive.
For Oc1cccc(C(Nc2nccs2)c2ccc3cccnc3c2O)c1 (configuration not stated) the results were Beta cell apopt 77, CSC inhib 110, SKKanGAS inh inactive, Mdm2-MdmX inh 77, MPTP inh inactive, Calb FLC 103, Mdm2-MdmX conf 81 and FLuc counter inactive.
For Fc1cccc2sc(Nc3nc4cc5c(cc4s3)OCCO5)nc12 the results were Beta cell apopt inactive, CSC inhib inactive, SKKanGAS inh inactive, Mdm2-MdmX inh inactive, MPTP inh inactive and Calb FLC inactive.
CCc1ccc(-c2cn(-c3nc(C)cc(C)n3)c(=N)o2)cc1 was read as Beta cell apopt inactive, CSC inhib inactive, SKKanGAS inh inactive, Mdm2-MdmX inh 53, MPTP inh inactive, Calb FLC inactive, Mdm2-MdmX conf 52 and FLuc counter 68.
Screening c1cncc(CNc2ncnc3ccc(-c4ccc5c(c4)OCO5)cc23)c1 returned Beta cell apopt inactive, Mdm2-MdmX inh inactive and MPTP inh inactive.
`Cc1ccc(NC(=O)Cc2ccc(-c3ccccc3)cc2)nc1` gave Beta cell apopt inactive, CSC inhib inactive, SKKanGAS inh inactive, Mdm2-MdmX inh 75.1, MPTP inh inactive, Calb FLC inactive, Mdm2-MdmX conf 45.0 and FLuc counter 80.2.
For CCNC(=O)N1CCN(CCCC(c2ccc(F)cc2)c2ccc(F)cc2)CC1 the results were Beta cell apopt inactive, CSC inhib inactive, Mdm2-MdmX inh inactive and MPTP inh inactive.
`COc1cc(C(=O)NC(=S)N(CCc2ccccc2)CCc2ccccc2)cc(OC)c1OC` gave CSC inhib inactive, SKKanGAS inh 90, Mdm2-MdmX inh 52, MPTP inh inactive, Calb FLC 93, Mdm2-MdmX conf 53 and FLuc counter 50.
For Cc1cccc(NC(=O)c2nc[nH]c2C(=O)NCCCCCCNC(=O)c2[nH]cnc2C(=O)Nc2cccc(C)c2)c1 the results were Beta cell apopt inactive, CSC inhib inactive, Mdm2-MdmX inh 71, MPTP inh inactive and Mdm2-MdmX conf inactive.
COc1ccc(-c2cc3c(=O)n(CC(=O)NC4CCN(Cc5ccccc5)CC4)ncn3n2)cc1 was read as Beta cell apopt inactive, CSC inhib inactive, SKKanGAS inh inactive, Mdm2-MdmX inh 69.4, MPTP inh inactive, Calb FLC inactive and Mdm2-MdmX conf inactive.
For CSc1nnc2c3ccccc3n(CCc3ccccc3)c2n1 the results were Beta cell apopt inactive, CSC inhib inactive, SKKanGAS inh inactive, Mdm2-MdmX inh 82, MPTP inh inactive, Calb FLC inactive, Mdm2-MdmX conf 90 and FLuc counter 42.
`CCOc1ccccc1C1CC(=O)Nc2cc(OC)c(OC)c(OC)c21` (configuration not stated) gave Beta cell apopt inactive, CSC inhib inactive, SKKanGAS inh inactive, Mdm2-MdmX inh inactive, MPTP inh inactive and Calb FLC inactive.
